Compound activity deposited in PubChem by several laboratories.
Sampled rows, rich in hits. Any-hit rate of the full collection: about 4.2%.
GAA850 FXN act: increases GAA850 frataxin promoter reporter activity; HEK293 lucGAA850 FXN promoter luciferase reporter, 24 h; percent of 10 µM SAHA response; activation, % at 6 µM; 0.56% of 360,000 active;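 active = activation above the average of all compounds screened plus 3 SD, cutoff fixed separately per campaign, cut at about 7.5% in these data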
MITF TRPM1 HTS: increases MITF-driven TRPM1 promoter luciferase signal; SK-MEL-5 TRPM1-promoter luciferase, 24 h; % of positive control, neutral wells = 0; activation, % at 12.5 µM; 0.75% of 300,000 active;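 active = mean activation of at least 80% with every replicate also reaching 80%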
Wnt bcat act: Wnt/beta-catenin pathway activation; Wnt/beta-catenin reporter cell assay, activator, plate reader; activation, % at 9.35 µM; 1.2% of 300,000 active; AID 743398; in the data active = activation above about 30%, passing the limit was not always enough
AHR activator: activators of human aryl hydrocarbon receptor. AHR-responsive luciferase reporter cells, luminescence. activation, % at 5 µM. 2.5% of 320,000 active; in the data active = activation above about 47%
Target sequence (P35869 whole entry, looked up): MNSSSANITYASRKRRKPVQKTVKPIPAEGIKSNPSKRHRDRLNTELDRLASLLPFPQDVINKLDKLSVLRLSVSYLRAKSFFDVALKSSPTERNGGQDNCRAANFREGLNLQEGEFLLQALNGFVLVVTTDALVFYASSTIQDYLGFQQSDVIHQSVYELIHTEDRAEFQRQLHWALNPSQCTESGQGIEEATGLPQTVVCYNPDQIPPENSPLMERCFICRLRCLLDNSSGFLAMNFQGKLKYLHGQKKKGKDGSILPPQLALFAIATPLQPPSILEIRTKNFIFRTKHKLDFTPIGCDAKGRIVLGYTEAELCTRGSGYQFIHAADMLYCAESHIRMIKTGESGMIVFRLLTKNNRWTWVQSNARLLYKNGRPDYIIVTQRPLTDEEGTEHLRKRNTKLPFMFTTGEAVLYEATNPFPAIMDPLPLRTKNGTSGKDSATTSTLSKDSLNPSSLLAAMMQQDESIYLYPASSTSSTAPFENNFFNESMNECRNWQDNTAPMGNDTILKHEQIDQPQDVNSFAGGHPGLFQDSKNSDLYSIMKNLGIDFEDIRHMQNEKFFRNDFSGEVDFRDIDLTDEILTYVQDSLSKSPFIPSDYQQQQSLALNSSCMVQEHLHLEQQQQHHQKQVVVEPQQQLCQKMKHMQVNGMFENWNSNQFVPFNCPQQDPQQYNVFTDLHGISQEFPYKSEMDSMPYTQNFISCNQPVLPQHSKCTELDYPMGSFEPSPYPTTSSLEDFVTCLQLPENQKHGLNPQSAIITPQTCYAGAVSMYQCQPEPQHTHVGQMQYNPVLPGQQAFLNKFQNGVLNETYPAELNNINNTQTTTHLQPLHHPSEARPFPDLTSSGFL
esBAF inh: inhibitors of esBAF chromatin remodeling in mouse ES cells | Bmi1-luciferase knock-in reporter, 24 h; 100% = twice the neutral-well signal | reporter increase, % at 12.5 µM | 2% of 350,000 active | AID 602393; in the data active = activation above about 40%;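 also: a rise in the Bmi1 reporter signal indicates esBAF inhibition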
Numbers stand for hits; 0 = inactive; ? = inconclusive; - = no result given.

SMILES	GAA850 FXN act	MITF TRPM1 HTS	Wnt bcat act	AHR activator	esBAF inh
Cc1c(C(=O)Nc2nc3ccccc3[nH]2)oc2c(Cl)cccc12	0	0	0	66.5	48.8
CO[C@@H]1CN(C)C(=O)c2ccc(NC(=O)C3CCCCC3)cc2OC[C@H](C)N(Cc2cccnc2)C[C@@H]1C	-	-	-	-	0
C[C@H]1CN([C@@H](C)CO)C(=O)c2cc(NC(=O)Nc3ccc4c(c3)OCO4)ccc2O[C@H]1CN(C)S(C)(=O)=O	-	-	-	-	0
Cc1noc(C)c1NC(=O)N(C)C[C@@H]1OCCCC[C@@H](C)Oc2ccc(NC(=O)Nc3ccccc3)cc2C(=O)N([C@H](C)CO)C[C@@H]1C	-	-	-	-	0
COc1cccc(OC)c1C(=O)Nc1nc2ccc(S(C)(=O)=O)cc2s1	0	0	0	0	0
CCn1c(-c2ccccc2O)n[nH]c1=S	0	0	-	0	-
CCCC(=O)Nc1ccc2c(c1)OC[C@@H](C)N(CCC(F)(F)F)C[C@@H](C)[C@@H](OC)CN(C)C2=O	-	-	-	-	0
CC(Nc1nc(-c2ccc(F)cc2)cs1)c1nc2cc(Cl)c(Cl)cc2n1CCCO (configuration not stated)	0	0	0	72	0
CCn1c2ccccc2c2cc(NC(=O)C(=O)N3CCOCC3)ccc21	0	0	0	0	70.8
COc1cc(C(=O)Nc2ccc3c(c2)Cc2ccccc2-3)cc(OC)c1OC	0	0	0	0	-
CC1=NN(C(N)=S)C(=O)C1N=Nc1ccc(S(N)(=O)=O)cc1 (configuration not stated)	0	0	0	0	0
COc1ccc(Nc2nc(-c3sc(NC(C)=O)nc3C)cs2)cc1	-	-	-	0	-
CC(C)CNC(=O)CC(=O)N/N=C/c1ccc(Br)cc1	0	0	-	0	0
O=C(Nc1cccc(Cl)c1)N[C@H]1CC[C@@H](CCNC(=O)C2CCCC2)O[C@H]1CO	-	-	-	-	0
O=C(c1ccccc1)c1cc2ccccc2oc1=O	0	0	0	49	0
Cc1cc(C)n(CC(C)NC(=O)c2cc(COc3ccc(F)c(F)c3)on2)n1 (configuration not stated)	0	0	0	-	62
CCCCNC(=O)c1c(O)c2cccc3c2n(c1=O)CCC3	0	0	-	0	0
O=C(C[C@@H]1CC[C@H]2[C@@H](COC[C@H](O)CN2Cc2ccccc2F)O1)N[C@H]1CCN(Cc2ccccc2)C1	-	-	-	-	0
CC(=O)Nc1ccc(NC(=O)CSc2ncc(C(=O)Nc3ccc(Cl)cc3)c(=O)n2C)cc1	0	0	-	67.6	-
C[C@H](CO)N1C[C@H](C)[C@@H](CN(C)S(=O)(=O)c2cn(C)cn2)Oc2ccc(NC(=O)NC3CCCCC3)cc2CC1=O	-	-	-	-	0
COc1ccc(CNC(=O)Cn2cccc2C(=O)c2ccccc2C)cc1	0	0	0	0	47
Clc1ccc(C2=NCCn3nc4ccccc4c32)cc1	0	0	0	79.2	0
C[C@@H]1CCCCO[C@@H](CN(C)Cc2ccc(Cl)c(Cl)c2)[C@H](C)CN([C@H](C)CO)C(=O)c2cc(NS(=O)(=O)c3ccccc3)ccc2O1	-	-	-	-	0
C[C@@H]1CCCCO[C@H](CN(C)C(=O)c2ccccc2)[C@H](C)CN([C@@H](C)CO)C(=O)c2cc(NC(=O)CCCCCC(=O)Nc3ccccc3N)ccc2O1	-	-	-	-	0
O=C(c1ccco1)N1CCCC(Nc2ccc3c(c2)OCCO3)C1 (configuration not stated)	0	0	0	0	43
SMILES	GAA850 FXN act	MITF TRPM1 HTS	Wnt bcat act	AHR activator	esBAF inh
COc1ccc(Cl)cc1C(=O)Nc1ccc2c(c1)OCCO2	0	0	0	-	?
CNC[C@H]1Oc2ccc(N)cc2C(=O)N([C@H](C)CO)C[C@@H]1C	-	-	-	-	0
CC(=O)N1CCC2(CC1)C(C#N)=C(N)Oc1c2sc2nc(C)cc(C)c12	0	0	0	0	0
COc1ccc(/C=N/NC(=O)c2ccoc2C)cc1COc1c(C)cccc1C	0	-	0	0	50
Cc1cnc(NC(=O)CCNC(=O)c2ccccc2Cl)s1	0	0	46.2	0	0
Cc1ccccc1NC(=O)C1CCCN1S(=O)(=O)c1ccccc1C(F)(F)F (configuration not stated)	0	0	50	0	0
COc1ccc(C(=O)Nc2cc(C(C)=O)c(/C=C/N(C)C)oc2=O)cc1	0	0	0	0	0
COc1ccc2nc(N3CCCCC3)c(C#N)cc2c1	0	-	44	0	?
O=C(Nc1ccc2c(c1)Cc1ccccc1-2)c1ccccc1F	0	-	49	0	-
COc1ccccc1-c1cnc2c(c1)C(=O)N([C@H](C)CO)C[C@H](C)[C@@H](CN(C)Cc1ccc(C(=O)O)cc1)O2	-	-	-	-	0
CCOc1ccc(S(=O)(=O)Nc2ccc(C(=O)N/N=C(\C)c3ccc(-n4ccnc4)cc3)cc2)cc1	0	-	-	53.7	0
Oc1ccc(-c2csc(Nc3ccccn3)n2)cc1	0	0	0	0	0
COc1ccc(-c2cc(OC)c3ccccc3n2)cc1	0	0	-	60	-
O=C(NNC(=S)NCc1ccccc1)c1ccccc1OC(F)F	0	0	0	0	-
Cc1ccc(C(=O)Nc2ccc(NC(=O)c3ccc(C)o3)cc2)o1	0	0	0	0	0
C[C@@H]1CCCCO[C@H](CN(C)C(=O)C2CCCCC2)[C@H](C)CN([C@@H](C)CO)C(=O)c2cc(NS(C)(=O)=O)ccc2O1	-	-	-	-	0
O=C(Nc1nc2ccccc2[nH]1)c1cccc(Br)c1	0	0	0	57	51
Cc1nc(NCc2ccccc2)sc1C(=O)Nc1ccccc1	0	0	0	0	59
Cc1cc2n(n1)C(c1ccc(N(C)C)cc1)Nc1ccccc1-2 (configuration not stated)	0	0	-	82	0
CCn1c2ccccc2c2cc(NC(=O)COc3ccccc3OC)ccc21	0	0	-	62.3	-
O=C(CC(Nc1ccccc1)C(=O)O)c1ccccc1 (configuration not stated)	0	101	-	0	-
Cc1cccc([C@@H]2[C@@H]3C(=O)N(Cc4ccccc4)C(=O)[C@@H]3[C@]3(CC(C)C)C(=O)N(c4cccc(F)c4)C(=O)N23)c1	0	0	0	0	0
CCOC(=O)C(=O)Nc1nc(-c2ccccc2)c(-c2ccccc2)o1	0	0	0	0	-
CCOC(=O)c1ccc(N/C=C\C(=O)c2cccc(OC)c2)cc1	0	96	-	0	-
CCOC(=O)c1ccc(N2Cc3ccccc3C2)cc1O	0	106	0	0	0
SMILES	GAA850 FXN act	MITF TRPM1 HTS	Wnt bcat act	AHR activator	esBAF inh
COc1cccc(OCc2cc(C(=O)N(C)Cc3nccn3C)no2)c1	0	?	0	0	69
C[C@@H]1CCCCO[C@H](CN(C)C(=O)CCC(F)(F)F)[C@H](C)CN([C@H](C)CO)C(=O)c2cc(NS(=O)(=O)c3cccs3)ccc2O1	-	-	-	-	0
COc1cccc(S(=O)(=O)N[C@H]2CC[C@H](CCn3cc(-c4ccc(F)cc4)nn3)O[C@H]2CO)c1	-	-	-	-	0
CCOCCCNC(=O)c1cc2c(-c3ccc(Cl)cc3)nn(C)c2s1	0	0	0	56.1	0
COc1ccc(C2CC(c3ccc4ccccc4c3)=NN2C(=O)COC(=O)C2CCC(=O)N2)cc1 (configuration not stated)	0	0	45	0	-
COc1ccc(CNC(=O)C[C@@H]2CC[C@@H]3[C@H](COc4ccc(NC(=O)C5CC5)cc4C(=O)N3C)O2)cc1	-	-	-	-	0
C[C@@H]1CN([C@H](C)CO)C(=O)Cc2cc(NC(=O)CCCCCC(=O)Nc3ccccc3N)ccc2O[C@H]1CN(C)C(=O)Nc1ccc(C(F)(F)F)cc1	-	-	-	-	0
COC(=O)Cn1cc(/C=N/NC(=O)COc2cccc3cccnc23)c2ccccc21	0	0	0	0	-
